Most compounds without a hit are left out; they make up all but 18% or so of the library.
TDP1 inh: blocks human tyrosyl-DNA phosphodiesterase 1; Q9NUW8; recombinant TDP1, AlphaScreen DNA substrate cleavage; Potency, µM (titrated, usually from 130 µM), inactives show at the highest dose activity change, negative = inhibition, hits mostly inhibitors; 350,000 tested, 0.28% active; AID 485290; further: nearly all actives have a fitted effect of over 40% in size
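Recombinant human Tdp1 (E. coli-expressed, 1 nM final) preincubated with compounds 15 min at room temperature, then 5'-biotin/3'-phosphotyrosine-FITC DNA substrate (15 nM final) added for 5 min. AlphaScreen beads (10 ug/ml final) added 10 min; cleavage lowers signal.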
VDR inh: inhibitors of human vitamin D receptor; VDR-SRC2-3 peptide fluorescence polarization, 2 h; AID 504847; P11473; 400,000 tested, 0.93% active; Potency, µM, for the others: max response, negative = inhibition, actives largely listed as inhibitors
Target sequence (P11473 whole entry, looked up): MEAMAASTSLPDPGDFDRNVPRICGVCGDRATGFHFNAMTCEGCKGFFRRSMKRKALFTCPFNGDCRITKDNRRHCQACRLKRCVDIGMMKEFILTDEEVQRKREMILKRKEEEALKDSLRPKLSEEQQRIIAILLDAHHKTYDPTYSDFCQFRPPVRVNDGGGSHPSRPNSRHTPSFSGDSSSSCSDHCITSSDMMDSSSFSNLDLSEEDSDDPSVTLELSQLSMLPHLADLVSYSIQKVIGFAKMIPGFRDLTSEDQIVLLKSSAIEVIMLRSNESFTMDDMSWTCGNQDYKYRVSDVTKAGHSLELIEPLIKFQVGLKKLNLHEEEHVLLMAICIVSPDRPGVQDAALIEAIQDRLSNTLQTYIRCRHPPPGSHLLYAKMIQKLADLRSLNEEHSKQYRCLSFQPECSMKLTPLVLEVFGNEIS
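The screen uses fluorescence polarization to detect compounds that interfere with recruitment of the SRC2-3 coactivator peptide to VDR; plates are read after 2 h at room temperature.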
PLK1 PBD block: PLK1 (human) polo-box domain binding inhibition; Plk1 PBD binding of FITC phosphopeptide, fluorescence polarization; Potency, µM, for inactives: max response, negative = inhibition, actives largely listed as inhibitors; 360,000 tested, 2.8% active; further: series mostly up to about 57 µM; nearly all actives have a fitted effect of over 65% in size
GCN5L2 inh: GCN5L2 (KAT2A) acetyltransferase inhibition; GCN5L2 HAT assay, ThioGlo1 CoA-SH fluorescence; Q92830; Potency, µM (doses to about 58.9 µM), for the others: top-dose activity change, negative = inhibition, most hits filed as inhibitors; 390,000 tested, 0.21% active; AID 504327
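Enzyme at 20nM final was mixed with library compounds for 15 min at room temperature. Peptide H3(1-25) at 75uM, acetyl-CoA at 70uM and ThioGlo1 at 50uM were then added. Plates were read immediately and after 20 min (Ex340nm/Em540nm).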
TDP1 cell noCPT: qHTS for Inhibitors of human tyrosyl-DNA phosphodiesterase 1 (TDP1): qHTS in cells in absence of CPT; Potency, µM (top dose mostly 46.2 µM), for inactives: at the top dose activity change, negative = growth inhibition, usual class: inhibitors; AID 686978, 2013; DT40 Tdp1-/- hTDP1 cells, no CPT, ATP luminescence, 48 h; 420,000 tested, 15% active; further: nearly all actives have a fitted effect of over 55% in size
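DT40 Tdp1-/-;hTDP1 cells, no CPT (DMSO vehicle only), 400 cells/well; compounds pin-transferred; ≥48 hr, 37 °C; CellTiter-Glo 30 min RT dark, luminescence read.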
DT40 TDP1 CPT: growth inhibition of DT40 Tdp1-/-;hTDP1 cells with camptothecin (screen for TDP1 inhibitors) | chicken DT40 Tdp1-/-;hTDP1 cells + 20 nM CPT, ATP luminescence, 48 h | 420,000 tested, 12% active | Potency, µM (titrated, usually from 46.2 µM), for the others: top-dose activity change, negative = growth inhibition, most hits filed as inhibitors; further: nearly all actives have a fitted effect of over 55% in size
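Chicken DT40 Tdp1-/- cells stably complemented with human TDP1 were seeded at 400 cells/well in medium containing 20 nM camptothecin, exposed to pin-transferred compounds, and grown at 37 °C for at least 48 hr. Viability was read as ATP luminescence.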
Starred values were filed as active, the others as inactive; [ ] = dose if it differs, or a comment. The call rests on the fitted dose curve; in most records, active means well fitted curve in the direction sought with a large enough effect; inconclusive means small, poorly fitted or top-dose-only effect, or another doubt; inactive means no such curve, though single readings can be large; an effect the other way counts as inactive or inconclusive. On the % scale 0 is the no-effect control and ±100 the full control effect; potency means the concentration at half of the fitted maximal effect.

For COc1ccc(Cc2c(C(C)(C)C)nc3c(C)cc(Br)cn23)c(C)c1 the results were PLK1 PBD block -8.2%, TDP1 cell noCPT 23.1µM* and DT40 TDP1 CPT 18.4µM*.
CCc1ccccc1NC(=O)CNC(=O)CSC(=S)N1CCCC1 was read as TDP1 inh 1.1%, VDR inh -9.9%, PLK1 PBD block 6.5%, GCN5L2 inh -5.1%, TDP1 cell noCPT 1.4% and DT40 TDP1 CPT -12.9%.
Screening CCC(=O)NC(c1ccc(Br)o1)c1cc(Cl)c2cccnc2c1O (stereo unspecified) returned TDP1 inh 1.0%.
Cc1ccc(NC(=O)CC(C)S(=O)(=O)c2ccc3c(c2)NC(=O)CO3)cc1Cl (stereo unspecified) was read as TDP1 inh 2.5%, VDR inh 8.0%, GCN5L2 inh -8.5%, TDP1 cell noCPT 20.6µM* and DT40 TDP1 CPT -7.3%.
Screening CCS(=O)(=O)N1CCC(C(=O)NCCCN2CCN(c3ccccc3F)CC2)CC1 returned TDP1 inh 0.0%, VDR inh 2.7%, PLK1 PBD block -0.8%, GCN5L2 inh 0.1%, TDP1 cell noCPT 2.9% and DT40 TDP1 CPT 0.0%.
`CCN(CC)C(=O)C1CCN(c2ncnc3c2cnn3-c2ccc(C)cc2C)CC1` gave TDP1 inh 8.7%, VDR inh -14.8%, PLK1 PBD block -9.9%, GCN5L2 inh -12.6%, TDP1 cell noCPT 20.6µM* and DT40 TDP1 CPT inconclusive.
For O=C(NCCN1C(=O)S/C(=C\c2ccccc2)C1=O)C1CCN(S(=O)(=O)c2cccs2)CC1 the results were TDP1 inh 4.5%, VDR inh -11.7%, PLK1 PBD block -11.9%, GCN5L2 inh -1.6%, TDP1 cell noCPT 18.4µM* and DT40 TDP1 CPT 13µM*.
`O=C(c1ccc(F)c(F)c1)N1CCOc2ccc(CN3CCN(CCO)CC3)cc2C1` gave TDP1 cell noCPT -11.3% and DT40 TDP1 CPT 21.5%.
COC(=O)[C@@]12C[C@@H](CC(=O)NCc3cccc(C(F)(F)F)c3)C(=O)N(CCc3ccc(OC)c(OC)c3)C1=CCC(C)(C)C2 was read as PLK1 PBD block -5.7%, TDP1 cell noCPT 11.6µM* and DT40 TDP1 CPT 9.2µM*.
O=C(O)c1ccc(N/N=C/c2ccc(-c3ccccc3)cc2)cc1 was read as TDP1 inh 3.5%, VDR inh -15.3%, PLK1 PBD block 26.7µM*, GCN5L2 inh inconclusive, TDP1 cell noCPT -6.7% and DT40 TDP1 CPT -7.2%.
Screening COC(=O)[C@]12CCCCC=C1N(Cc1cccc3ccccc13)C(=O)[C@H](CC(=O)NCc1ccccc1)C2 returned PLK1 PBD block -1.8%, TDP1 cell noCPT 18.4µM* and DT40 TDP1 CPT inconclusive.
O=C(Cn1nnc(-c2ccccc2Cl)n1)Nc1ccc(Br)cc1 was read as TDP1 inh 4.0%[12.3 µM], VDR inh -2.6%, GCN5L2 inh -0.5%, TDP1 cell noCPT -26.0% and DT40 TDP1 CPT -11.2%.
Screening Cc1cccc(NC(=S)N/N=C/c2cccn2Cc2ccc(F)cc2)c1 returned TDP1 inh 11.6%, VDR inh -2.5%, PLK1 PBD block 0.9%, GCN5L2 inh -7.1%, TDP1 cell noCPT 16.4µM* and DT40 TDP1 CPT inconclusive.

Compound activity as filed in PubChem BioAssay.
